# Data reported in PubChem BioAssay (Tox21).
# Values without a mark were called inactive. Records with an inconclusive call do not appear. A call without a number means that no potency is given here. Calls of active or inactive are those of the source. Unless noted, the call rests on the fitted dose curve; in most records, active means well fitted curve in the direction sought with a large enough effect in the repeat runs; inconclusive means weak or mixed curves; inactive means no such curve, though single readings can be large; an effect the other way counts as inactive or inconclusive.
# Experiments:
# [1] = target: Luciferin 4-monooxygenase (Photinus pyralis) (UniProt P08659); assay: qHTS assay to identify small molecule inhibitors of firefly luciferase (AID 1224835); further: nearly all actives have a fitted effect of over 25% in size
# Luciferin 4-monooxygenase (Photinus pyralis), sequence (P08659 whole entry, looked up): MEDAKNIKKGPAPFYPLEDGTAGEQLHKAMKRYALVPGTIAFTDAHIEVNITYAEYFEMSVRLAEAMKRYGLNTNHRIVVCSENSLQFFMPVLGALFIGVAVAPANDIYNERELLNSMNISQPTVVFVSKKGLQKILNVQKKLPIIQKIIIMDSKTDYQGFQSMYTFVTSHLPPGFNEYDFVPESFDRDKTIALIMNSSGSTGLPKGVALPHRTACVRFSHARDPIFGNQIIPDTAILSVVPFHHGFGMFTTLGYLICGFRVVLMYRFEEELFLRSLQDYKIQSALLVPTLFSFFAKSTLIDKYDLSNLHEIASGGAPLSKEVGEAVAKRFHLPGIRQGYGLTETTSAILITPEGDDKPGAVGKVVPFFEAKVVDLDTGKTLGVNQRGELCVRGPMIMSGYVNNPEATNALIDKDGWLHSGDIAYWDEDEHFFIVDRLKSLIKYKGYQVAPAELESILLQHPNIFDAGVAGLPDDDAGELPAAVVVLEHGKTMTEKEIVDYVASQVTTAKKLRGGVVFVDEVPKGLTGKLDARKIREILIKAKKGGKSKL
# Outline: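 Biochemical qHTS: compounds run as interplate titrations against purified firefly enzyme, with D-luciferin and ATP each at its KM concentration. Light output recorded by CCD imaging.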
# [2] = qHTS assay to identify small molecule agonists of the constitutive androstane receptor (CAR) signaling pathway - cell viability counter screen (AID 1224836); further: nearly all actives have a fitted effect of over 45% in size
# Outline: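 Double-stable HepG2 hepatoma cells (hCAR plus CYP2B6-2.2kb) are treated for 23 h at 37 C with test compounds in 15-point concentration series. PK11195 at 0.75 uM final is co-added. Cell viability is quantified by CellTiter-Fluor.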
# [3] = qHTS assay to identify small molecule antagonists of the constitutive androstane receptor (CAR) signaling pathway - cell viability counter screen (AID 1224837); further: nearly all actives have a fitted effect of over 45% in size
# Outline: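 Read-out: CellTiter-Fluor fluorescence after 23 hr at 37 C/5% CO2. Cells: HepG2 double-stable for hCAR and CYP2B6-2.2kb. Compounds tested at 15 concentrations in the presence of CITCO, final concentration 50 nM.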
# [4] = target: Nuclear receptor subfamily 1 group I member 3 (Homo sapiens) (UniProt Q14994); assay: qHTS assay to identify small molecule antagonists of the constitutive androstane receptor (CAR) signaling pathway (AID 1224838);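 further: HepG2 cells stably expressing hCAR with CYP2B6 luciferase reporter stimulated by CITCO; nearly all actives have a fitted effect of over 40% in size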; further: potency means the concentration at half of the fitted maximal effect
# Nuclear receptor subfamily 1 group I member 3 (Homo sapiens), sequence (Q14994 whole entry, looked up): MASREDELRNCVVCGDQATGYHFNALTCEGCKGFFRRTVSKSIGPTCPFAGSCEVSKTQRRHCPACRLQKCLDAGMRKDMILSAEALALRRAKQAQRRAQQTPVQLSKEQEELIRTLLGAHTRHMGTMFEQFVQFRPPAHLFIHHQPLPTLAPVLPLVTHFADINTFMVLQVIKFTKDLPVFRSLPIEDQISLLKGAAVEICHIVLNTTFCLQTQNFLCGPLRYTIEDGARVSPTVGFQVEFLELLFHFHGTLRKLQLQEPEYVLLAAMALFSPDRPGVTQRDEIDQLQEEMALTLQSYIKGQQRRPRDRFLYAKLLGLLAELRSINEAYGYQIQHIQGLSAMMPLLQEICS
# Outline: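 Read-out: ONE-Glo luciferase luminescence after 30 min at room temperature. HepG2-CYP2B6-hCAR double-stable cells, compounds in 15-point titration plus 50 nM CITCO final, 24 h at 37 C/5% CO2.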
# [5] = target: Nuclear receptor subfamily 1 group I member 3 (Homo sapiens) (UniProt Q14994); assay: qHTS assay to identify small molecule agonists of the constitutive androstane receptor (CAR) signaling pathway (AID 1224839); further: nearly all actives have a fitted effect of over 15% in size; further: potency means the concentration at half of the fitted maximal effect;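 on activation: HepG2 cells stably carrying human CAR and a CYP2B6 luciferase reporter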
# Outline: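 Readout: firefly luciferase luminescence via ONE-Glo. System: HepG2 double-stable for hCAR and CYP2B6-2.2kb. Conditions: 15-point compound titration, PK11195 at 0.75 uM final, 24 h incubation.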
# [6] = qHTS assay to identify small molecule antagonists of the estrogen related receptor signaling pathway with the pleiotropic PPARgamma coactivator (PGC) from Tox21 10K library - cell viability counter screen (AID 1224840; active means well fitted cell-killing curve with a large enough effect in the repeat runs, not every such curve was filed as active; further: nearly all actives have a fitted effect of over 40% in size)
# Outline: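 Fluorescence read-out of CellTiter-Fluor viability reagent, added after cells had been exposed to compound in DMSO for 17.5 h at 37 C; 30 min development at 37 C/5% CO2. Cells: PGC/ERR line, 2,000/well.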
# [7] = qHTS assay to identify small molecule agonists of the hypoxia (HIF-1) signaling pathway - cell viability counter screen (AID 1224844; calls by dose curve; further: nearly all actives have a fitted effect of over 50% in size)
# Outline: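 CellTiter-Glo luminescence read-out, 30 min RT, taken in the same wells as the beta-lactamase HRE reporter assay; HRE-bla ME-180 cells, 0.5% dialyzed FBS, 17 hr compound treatment at 37C, 5% CO2.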
# [8] = qHTS assay to identify small molecule agonists of the hypoxia (HIF-1) signaling pathway (AID 1224846; active means well fitted activation curve with a large enough effect in the signal ratio in the repeat runs, not every such curve was filed as active; the % refers to the signal ratio)
# Outline: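 Beta-lactamase FRET read-out (CCF4-AM substrate) from ME-180 cells carrying an HRE-driven bla reporter, after 17 hrs compound exposure at 37C/5% CO2. Cells were seeded at 2,000 per well in 0.5% dialyzed FBS medium and preincubated 5 hrs.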
# [9] = qHTS RealTime-Glo MT Cell Viability Assay in HepG2 cells - 24 hour (AID 1224867); further: nearly all actives have a fitted effect of over 50% in size
# Outline: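 qHTS, HepG2, 600 cells/well, RealTime-Glo (NanoLuc + prosubstrate) added with cells; 5 h preincubation; DMSO compound addition; 37 C; luminescence at 0/8/16/24/32/40 h.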
# [10] = A CellTox Green Cytotoxicity Assay to monitor cytotoxicity in HEK293 cells - 0 hour (AID 1224869); further: nearly all actives have a fitted effect of over 50% in size; further: potency means the concentration at half of the fitted maximal effect
# Outline: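 Read-out: fluorescence of a cell-impermeant cyanine dye staining DNA of dead cells, proportional to cytotoxicity. HEK293, 600 cells/well with reagent, compound (23 nL DMSO) added after 5 h; reads at 0, 8, 16, 24, 32, 40 h.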
# [11] = qHTS RealTime-Glo MT Cell Viability Assay in HepG2 cells - 40 hour (AID 1224870); further: nearly all actives have a fitted effect of over 50% in size
# Outline: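 HepG2 cells (600/well) mixed with RealTime-Glo MT reagent, settled 5 h at 37 C/5% CO2 before compound addition. Nonlytic NanoLuc luminescence from viable-cell prosubstrate reduction read repeatedly during 40 h treatment at 37 C.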
# [12] = qHTS assay to identify small molecule agonists of the estrogen related receptor signaling pathway with the pleiotropic PPARgamma coactivator (PGC) from Tox21 10K library (AID 1224842); further: nearly all actives have a fitted effect of over 15% in size; further: potency means the concentration at half of the fitted maximal effect
# Outline: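 PGC/ERR reporter cell line, 2,000 cells per well, incubated 6 h at 37 C before 23 nL compound in DMSO was added. After 18 h at 37 C, One-Glo luminescence read following 30 min at room temperature.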
# [13] = qHTS assay to identify small molecule agonists of the estrogen related receptor (ERR) signaling pathway from Tox21 library (AID 1224849; calls by dose curve; further: nearly all actives have a fitted effect of over 15% in size); details: ERR reporter cell line, ONE-Glo luciferase, 18 h
# Outline: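 Luminescence readout (ONE-Glo, 30 min RT) after 18 h compound exposure at 37 C of NTP-supplied ERR reporter cells; cells were plated 6 h before compound addition by pin tool.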
# [14] = qHTS assay to identify small molecule antagonists of the estrogen related receptor signaling pathway with the pleiotropic PPARgamma coactivator (PGC) from Tox21 10K library (AID 1224841; call rule not given here)
# Outline: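 Luminescence read-out (One-Glo luciferase reagent, 30 min at room temperature) from PGC/ERR cells exposed to DMSO-dissolved test compounds for 18 h at 37 C; cells, 2,000 per well, had been preincubated 6 h before compound transfer.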
# [15] = target: Thyrotropin receptor (Homo sapiens) (UniProt P16473); assay: qHTS assay to identify small molecule agonists of the thyroid stimulating hormone receptor (TSHR) signaling pathway (AID 1224843; calls by dose curve; further: nearly all actives have a fitted effect of over 45% in size)
# Thyrotropin receptor (Homo sapiens), sequence (P16473 whole entry, looked up): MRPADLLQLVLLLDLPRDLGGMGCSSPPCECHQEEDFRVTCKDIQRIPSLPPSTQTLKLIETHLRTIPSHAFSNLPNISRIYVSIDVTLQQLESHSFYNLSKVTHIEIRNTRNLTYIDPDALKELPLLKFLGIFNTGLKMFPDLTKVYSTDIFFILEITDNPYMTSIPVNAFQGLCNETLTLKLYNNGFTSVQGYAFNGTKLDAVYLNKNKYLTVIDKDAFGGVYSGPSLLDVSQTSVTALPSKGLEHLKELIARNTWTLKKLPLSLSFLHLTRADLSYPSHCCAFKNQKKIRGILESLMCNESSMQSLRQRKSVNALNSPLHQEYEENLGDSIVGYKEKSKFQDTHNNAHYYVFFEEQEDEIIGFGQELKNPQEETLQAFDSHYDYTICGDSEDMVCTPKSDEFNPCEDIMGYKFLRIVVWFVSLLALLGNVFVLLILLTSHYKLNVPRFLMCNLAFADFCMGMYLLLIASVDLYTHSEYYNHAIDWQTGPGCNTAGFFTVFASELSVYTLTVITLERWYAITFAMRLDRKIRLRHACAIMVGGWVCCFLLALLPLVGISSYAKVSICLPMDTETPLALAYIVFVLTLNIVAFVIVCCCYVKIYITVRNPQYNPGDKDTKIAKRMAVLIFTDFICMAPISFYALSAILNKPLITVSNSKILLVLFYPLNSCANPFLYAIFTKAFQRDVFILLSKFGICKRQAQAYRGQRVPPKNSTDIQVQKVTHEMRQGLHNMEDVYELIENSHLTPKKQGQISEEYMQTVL
# Outline: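 Agonist-mode screen: TSHR HEK293 cells received test chemicals for half an hour at room temperature, then HTRF cAMP detection reagents for one hour prior to fluorescence measurement. Each chemical ran as a 15-concentration series, triplicated.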
# [16] = qHTS assay to identify small molecule agonists of H2AX (AID 1224845; active means well fitted activation curve with a large enough effect in the signal ratio in the repeat runs, not every such curve was filed as active; the % refers to the signal ratio)
# Outline: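 Wild-type CHO-K1 cells, plated overnight, exposed 3hr at 37C to 15 concentrations (0.76% DMSO final). Lysed, then HTRF anti-pH2AX (S139) cryptate and anti-H2AX-d2 antibodies, 24 hr room temperature; 665/620 nm emission read.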
# [17] = qHTS assay to identify small molecule agonists of H2AX - cell viability counter screen (AID 1224847; calls by dose curve; further: top concentration of the series differs between compounds; nearly all actives have a fitted effect of over 30% in size)
# Outline: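 For this counter screen, overnight-attached CHO-K1 cells received test compounds (15 concentrations, 0.76% DMSO final); 3 hr later at 37C, CellTiter-Glo reagent was added and luminescence recorded after 30 min at room temperature.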
# [18] = qHTS assay to identify small molecule antagonists of the estrogen related receptor (ERR) signaling pathway from Tox21 library (AID 1224848); further: nearly all actives have a fitted effect of over 50% in size
# Outline: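 Quantitative high-throughput format: ERR reporter cells (2,000/well) pre-incubated 6 h, treated 18 h at 37 C with compounds in DMSO alongside positive and negative controls, then read by ONE-Glo luminescence.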
# [19] = qHTS RealTime-Glo MT Cell Viability Assay in HEK293 cells - 32 hour (AID 1224868)
# Outline: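 Assay medium contained NanoLuc luciferase plus cell-permeant prosubstrate, added with HEK293 cells at 600 cells/well. After 5 h at 37 C/5% CO2 compounds were added; plates stayed at 37 C for 40 h with serial luminescence reads.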
# [20] = qHTS assay to identify small molecule antagonists of the estrogen related receptor (ERR) signaling pathway from Tox21 library - cell viability counter screen (AID 1224834); further: nearly all actives have a fitted effect of over 30% in size; further: potency means the concentration at half of the fitted maximal effect
# Outline: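 Multiplexed viability counter screen in ERR cells: 17.5 h compound exposure at 37 C, CellTiter-Fluor added, 30 min at 37 C/5% CO2, fluorescence read.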
smiles,measurement,setting,value
CCCCCCCCCCCCOC(=O)c1ccc(O)cc1,Potency,[1],inactive
same,Potency,[2],inactive
same,Potency,[3],inactive
same,Potency,[4],inactive
same,Potency,[5],inactive
same,Potency,[6],inactive
same,Potency,[7],inactive
same,Potency,[8],inactive
same,Potency,[9],inactive
same,Potency,[10],inactive
same,Potency,[11],inactive
C#C[C@]1(OC(C)=O)CC[C@H]2[C@@H]3CCC4=C/C(=N/O)CC[C@@H]4[C@H]3CC[C@@]21CC,Potency,[1],inactive
same,Potency,[2],inactive
same,Potency,[3],inactive
same,Potency,[4],inactive
same,Potency,[5],inactive
same,Potency,[6],inactive
same,Potency,[12],inactive
same,"activity change, positive = activation",[13]; at 42.5 µM (top of the series),-41.4%
same,Potency,[9],inactive
same,Potency,[10],inactive
CC1(C)CCC[C@]2(C)[C@H]3CCO[C@]3(C)CC[C@@H]12,Potency,[1],inactive
same,Potency,[2],inactive
same,Potency,[3],inactive
same,Potency,[4],inactive
same,Potency,[5],inactive
same,Potency,[6],inactive
same,Potency,[14],inactive
same,Potency,[15],inactive
same,Potency,[16],inactive
same,Potency,[17],inactive
same,Potency,[18],inactive
same,"activity change, positive = activation",[13]; at 92.4 µM (top of the series),5.7%
same,Potency,[9],inactive
same,Potency,[19],inactive
COc1c(C)c2c(c(O)c1C/C=C(\C)CCC(=O)OCCN1CCOCC1)C(=O)OC2,Potency,[1],inactive
same,Potency,[2],inactive
same,Potency,[3],inactive
same,Potency,[4],1.06 µM (active)
same,Potency,[5],inactive
same,Potency,[6],inactive
same,Potency,[14],inactive
same,Potency,[15],inactive
same,Potency,[8],inactive
same,Potency,[17],inactive
same,Potency,[18],inactive
same,"activity change, positive = activation",[13]; at 42.5 µM (top of the series),-23.6%
same,Potency,[9],inactive
same,Potency,[19],inactive
same,Potency,[10],inactive
same,Potency,[11],inactive
Nc1cc(Cl)c(O)c(Cl)c1,Potency,[1],inactive
same,Potency,[2],inactive
same,Potency,[3],inactive
same,Potency,[4],inactive
same,Potency,[6],inactive
same,Potency,[14],inactive
same,Potency,[12],inactive
same,Potency,[8],inactive
same,Potency,[18],inactive
same,"activity change, positive = activation",[13]; at 92.4 µM (top of the series),-4.45%
same,Potency,[9],inactive
same,Potency,[10],inactive
same,Potency,[11],inactive
Nc1ccc(C(=O)O)c(O)c1,Potency,[1],inactive
same,Potency,[2],inactive
same,Potency,[3],inactive
same,Potency,[4],inactive
same,Potency,[5],inactive
same,Potency,[6],inactive
same,Potency,[14],inactive
same,Potency,[12],inactive
same,Potency,[15],inactive
same,Potency,[7],inactive
same,Potency,[17],inactive
same,"activity change, positive = activation",[13]; at 42.5 µM (top of the series),-27.4%
same,Potency,[9],inactive
same,Potency,[19],inactive
same,Potency,[10],inactive
same,Potency,[11],inactive
O=C(O)c1cc(N=Nc2ccc([N+](=O)[O-])cc2)ccc1O,Potency,[20],47.7 µM (active)
same,Potency,[4],inactive
same,Potency,[5],0.673 µM (active)
same,Potency,[14],inactive
same,Potency,[12],9.51 µM (active)
same,Potency,[15],inactive
same,Potency,[7],inactive
same,Potency,[17],inactive
same,Potency,[18],inactive
same,"activity change, positive = activation",[13]; at 92.4 µM (top of the series),93.2% (active)
same,Potency,[9],inactive
same,Potency,[10],inactive
O=C(O)CN(CCN(CC(=O)O)CC(=O)O)CC(=O)O,"viability change, negative = cytotoxic",[20],1.59% [at 3.27 µM]
same,Potency,[4],1.94 µM (active)
same,activation,[5],-0.673% [at 3.27 µM]
same,"viability change, negative = cytotoxic",[6],1.11% [at 3.27 µM]
same,activation,[15],-1.34% [at 3.27 µM]
same,"activity change, negative = cytotoxicity",[7],-5.67% [at 2.72 µM]
same,"activity change, negative = cytotoxicity",[17],-5.08% [at 5.43 µM]
same,"activity change, negative = cytotoxicity",[9],3.3% [at 2.72 µM]
same,Potency,[10],1.96 µM (active)
same,"activity change, negative = cytotoxic",[11],12.4% [at 2.72 µM]
